According to PubChem BioAssay AID1494156 (National Center for Advancing Translational Sciences (NCATS), 2020):
Results filed as inconclusive are left out. The source made the active and inactive calls. Calls come from the whole dose curve.

Experiment: VSV-G qHTS counterscreen for inhibitors of MERS-S pseudo-typed particle cell entry
Settings: VSV-G pseudotyped particle cell entry, luciferase counterscreen; series mostly up to 57.1 µM; activity, negative = inhibition: at the top concentration

With `CCn1cc(C(=O)O)c(=O)c2cc(F)c(N3CCNC(C)C3)c(F)c21` (stereo not given) as the compound, how does the “activity, negative = inhibition” value read?
Its value is 0.566% (inactive).

For `CCCCCCCCCCCCOCCOCCOCCOCCOCCOCCOCCOCCOCCO`, which Potency is on record?
Its Potency is 5.41 µM (active).

Which activity, negative = inhibition does the source give for `CCOc1cc2ncc(C#N)c(Nc3ccc(OCc4ccccn4)c(Cl)c3)c2cc1NC(=O)/C=C/CN(C)C` here?
Its activity, negative = inhibition is -3.61% [at 11.2 µM] (inactive).

With `C=C1c2c(Cl)ccc(O)c2C(O)=C2C(=O)[C@@]3(O)C(O)=C(C(N)=O)C(=O)[C@@H](N(C)C)[C@@H]3[C@@H](O)[C@H]12` as the compound, how does the Potency read?
The Potency was 19.2 µM (active).

For `CCCCc1oc2ccccc2c1C(=O)c1cc(I)c(OCCN(CC)CC)c(I)c1`, which Potency is on record?
The Potency was 24.1 µM (active).

With `COc1ccc(Cc2nccc3cc(OC)c(OC)cc23)cc1OC` as the compound, how does the Potency read?
Its Potency is 3.04 µM (active).

With `CNC(=O)c1cc(Oc2ccc(NC(=O)Nc3ccc(Cl)c(C(F)(F)F)c3)c(F)c2)ccn1` as the compound, how does the Potency read?
Its Potency is 15.2 µM (active).

For `Cc1cc(-n2c(=O)[nH]c(=O)n(C)c2=O)ccc1Oc1ccc(S(=O)(=O)C(F)(F)F)cc1`, which Potency is on record?
The Potency was 9.61 µM (active).

For `N#CC(c1ccc(Cl)cc1)c1c(Cl)cc(-n2ncc(=O)[nH]c2=O)cc1Cl` (stereo not given), which Potency is on record?
The Potency was 3.83 µM (active).

Which Potency does the source give for `COC(=O)C[C@](O)(CCCC(C)(C)O)C(=O)O[C@@H]1C(OC)=C[C@]23CCCN2CCc2cc4c(cc2[C@H]13)OCO4` here?
The Potency was 0.482 µM (active).

With `CC(C)C[C@H](NC(=O)[C@H](CCc1ccccc1)NC(=O)CN1CCOCC1)C(=O)N[C@@H](Cc1ccccc1)C(=O)N[C@@H](CC(C)C)C(=O)[C@@]1(C)CO1` as the compound, how does the Potency read?
The Potency was 0.192 µM (active).

For `C[C@H]1[C@H](OC(=O)CCC(=O)O)O[C@@H]2O[C@@]3(C)CC[C@H]4[C@H](C)CC[C@@H]1[C@@]24OO3`, which Potency is on record?
The Potency was 0.681 µM (active).

For `Nc1nc(Cl)nc2c1ncn2C1CC(O)C(CO)O1` (stereo not given), which Potency is on record?
Its Potency is 9.61 µM (active).

Which “activity, negative = inhibition” value does the source give for `O=c1ccc2ccccc2o1` here?
Its value is 0% (inactive).

With `COc1cc2c(cc1Cc1cccc(Cl)c1F)c(=O)c(C(=O)O)cn2[C@H](CO)C(C)C` as the compound, how does the Potency read?
Its Potency is 0.192 µM (active).

For `C[n+]1c2cc(N)ccc2cc2ccc(N)cc21` (tested in a mixture with another compound), which Potency is on record?
The Potency was 1.71 µM (active).

Which Potency does the source give for `COc1cc([C@@H]2c3cc4c(cc3C(O[C@@H]3O[C@@H]5CO[C@@H](c6cccs6)OC5[C@H](O)[C@H]3O)C3COC(=O)[C@@H]32)OCO4)cc(OC)c1O` (stereo not given in full) here?
The Potency was 0.192 µM (active).

With `COc1cc2nccc(Oc3ccc(NC(=O)NC4CC4)c(Cl)c3)c2cc1C(N)=O` as the compound, how does the Potency read?
The Potency was 17.1 µM (active).

Which Potency does the source give for `O=C1CCc2ccc(OCCCCN3CCN(c4cccc(Cl)c4Cl)CC3)cc2N1` here?
Its Potency is 13.6 µM (active).

With `CN(C/C=C/c1ccccc1)Cc1cccc2ccccc12` as the compound, how does the “activity, negative = inhibition” value read?
The value was -16.4% (inactive).

With `Oc1c(Cl)cc(Cl)c(Cl)c1Cc1c(O)c(Cl)cc(Cl)c1Cl` as the compound, how does the Potency read?
The Potency was 1.08 µM (active).

With `O=c1c(C2CC(c3ccc(-c4ccc(Br)cc4)cc3)Cc3ccccc32)c(O)sc2ccccc12` (stereo not given) as the compound, how does the Potency read?
The Potency was 6.07 µM (active).

For `O=C(Nc1ccc([N+](=O)[O-])cc1Cl)c1cc(Cl)ccc1O`, which Potency is on record?
The Potency was 0.607 µM (active).

For `COc1cccc2c1C(=O)c1c(O)c3c(c(O)c1C2=O)C[C@@](O)(C(=O)CO)CC3OC1CC(N2CCOC(OC)C2)C(O)C(C)O1` (stereo not given in full), which Potency is on record?
Its Potency is 0.152 µM (active).

With `CC(C)OC(=O)[C@H](C)N[P@](=O)(CO[C@H](C)Cn1cnc2c(N)ncnc21)Oc1ccccc1` as the compound, how does the Potency read?
The Potency was 0.0271 µM (active).

For `COc1cc2nccc(Oc3ccc(NC(=O)C4(C(=O)Nc5ccc(F)cc5)CC4)cc3)c2cc1OC`, which Potency is on record?
Its Potency is 15.2 µM (active).

Which Potency does the source give for `CCCCCCOC(=O)NC(=N)c1ccc(NCc2nc3cc(C(=O)N(CCC(=O)OCC)c4ccccn4)ccc3n2C)cc1` here?
Its Potency is 27.1 µM (active).

For `CC[C@@]1(O)C(=O)OCc2c1cc1n(c2=O)Cc2cc3c(CN(C)C)c(O)ccc3nc2-1`, which Potency is on record?
The Potency was 0.0857 µM (active).

For `Nc1ccn([C@@H]2O[C@H](CO)[C@@H](O)C2(F)F)c(=O)n1`, which Potency is on record?
The Potency was 0.136 µM (active).

With `CCN(CC)Cc1cc(Nc2ccnc3cc(Cl)ccc23)ccc1O` as the compound, how does the Potency read?
Its Potency is 24.1 µM (active).
